Assay results taken from PubChem BioAssay (EPA / NIEHS).
Where a structure was tested more than once in an assay, its records may differ in their call. Calls of active or inactive are those of the source. How the source made its calls: active means hit-call score of the fitted dose curve at least 0.9, where 1 is the maximum; inactive means score below 0.9.

Tests used:
[1] = read-out: Interleukin-8 (IL8), CXCL8 (gene 3576); experiment: BSK_MyoF_IL8: BioMAP Diversity Plus: MyoF Assay for Interleukin-8 (IL8) Biomarker Activity (AID 2284261); conditions: primary human lung fibroblasts
Outline: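 ELISA read-out of IL-8 from primary human lung fibroblasts, 24 h post-dose; positive-direction curve fitting relative to DMSO vehicle baseline.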

[2] = read-out: Decorin, DCN (gene 1634); experiment: BSK_MyoF_Decorin: BioMAP Diversity Plus: MyoF Assay for Decorin Biomarker Activity (AID 2284265); conditions: primary human lung fibroblasts
Outline: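 Human lung fibroblasts in the MyoF system were exposed to compound for 24 h, after which decorin was quantified by ELISA. Activity was fitted in the positive direction relative to DMSO negative control.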

[3] = BSK_MyoF_SRB: Viability Assessment in the BioMAP Diversity Plus: MyoF Assay (AID 2284267); conditions: primary human lung fibroblasts;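 further: total protein by SRB absorbance in parallel cultures as cytotoxicity measure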
Outline: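 Cytotoxicity read-out: after 10% TCA fixation, parallel human lung fibroblast cultures were stained with 0.1% SRB at 24 h post-dosing and read at 560 nm; DMSO served as baseline.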

[4] = read-out: CD69, CD69 (gene 969); experiment: BSK_IMphg_CD69: BioMAP Diversity Plus: IMphg Assay for CD69 Biomarker Activity (AID 2284257); conditions: primary human endothelial cells with macrophages
Outline: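 Readout is ELISA for CD69 in primary human venular endothelial cell/macrophage co-culture, taken at 24 h post-dosing. SRB staining of parallel cultures gauged overt cytotoxicity; signal increase versus DMSO defined activity.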

[5] = read-out: Eotaxin 3, CCL26 (gene 10344); experiment: BSK_BF4T_Eotaxin3: BioMAP Diversity Plus: BF4T Assay for Eotaxin 3 Biomarker Activity (AID 2284258); conditions: primary human bronchial epithelial cells with fibroblasts
Outline: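 ELISA measurement of Eotaxin-3 after 24 h chemical exposure in a bronchial epithelial/dermal fibroblast co-culture, with DMSO as baseline. Parallel SRB staining (0.1% SRB after 10% TCA fixation, 560 nm) flagged overt cytotoxicity.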

[6] = read-out: Intercellular Adhesion Molecule 1 (ICAM1), ICAM1 (gene 3383); experiment: BSK_BF4T_ICAM1: BioMAP Diversity Plus: BF4T Assay for Intercellular Adhesion Molecule 1 (ICAM1) Biomarker Activity (AID 2284260); conditions: primary human bronchial epithelial cells with fibroblasts
Outline: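 ICAM-1 levels measured by ELISA after 24 h chemical treatment of bronchial epithelial cell/dermal fibroblast co-cultures, read against DMSO baseline. Overt cytotoxicity checked in parallel cultures by sulforhodamine B staining.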

[7] = read-out: CD90, THY1 (gene 7070); experiment: BSK_BF4T_CD90: BioMAP Diversity Plus: BF4T Assay for CD90 Biomarker Activity (AID 2284262); conditions: primary human bronchial epithelial cells with fibroblasts
Outline: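 CD90 levels by ELISA after 24 h treatment of human bronchial epithelial cell/dermal fibroblast cultures, analysed versus DMSO. Overt cytotoxicity checked in parallel cultures by sulforhodamine B staining.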

[8] = read-out: Interleukin-8 (IL8), CXCL8 (gene 3576); experiment: BSK_BF4T_IL8: BioMAP Diversity Plus: BF4T Assay for Interleukin-8 (IL8) Biomarker Activity (AID 2284263); conditions: primary human bronchial epithelial cells with fibroblasts
Outline: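 Human bronchial epithelial cells with dermal fibroblasts co-culture; IL-8 measured by ELISA 24 hours after dosing, fitted vs DMSO. Cytotoxicity tracked in parallel cultures by SRB total-protein staining.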

[9] = read-out: Interleukin-1 alpha (IL1a), IL1A (gene 3552); experiment: BSK_BF4T_IL1a: BioMAP Diversity Plus: BF4T Assay for Interleukin-1 alpha (IL1a) Biomarker Activity (AID 2284264); conditions: primary human bronchial epithelial cells with fibroblasts
Outline: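 ELISA read-out of IL-1α from bronchial epithelial cell/dermal fibroblast co-cultures 24 h after compound addition. Increases scored against DMSO negative control. Cytotoxicity monitored by sulforhodamine B staining of parallel cultures.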

[10] = read-out: KRT18 (gene 3875); experiment: BSK_BF4T_Keratin818: BioMAP Diversity Plus: BF4T Assay for Keratin 818 Biomarker Activity (AID 2284266); conditions: primary human bronchial epithelial cells with fibroblasts
Outline: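 Keratin 8/18 levels quantified by ELISA after 24 h chemical treatment of bronchial epithelial cell/dermal fibroblast co-cultures, fitted in positive direction relative to DMSO. Parallel SRB staining tracks overt cytotoxicity.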

Measured: AC50

Cc1c([N+](=O)[O-])cc2c(c1[N+](=O)[O-])C(C)(C)CC2(C)C
inactive: [1] | [2] | [3]

COP(N)(=S)OC
inactive: [1] | [2] | [3]

OCC(F)(F)OC(F)(F)C(F)(F)OC(F)(F)C(F)(F)OC(F)(F)CO
inactive: [4] | [5] | [6] | [1] | [7] | [8] | [9] | [2] | [10] | [3]
active: [6] 26.9 µM

O=C(O)C(F)(F)OC(F)(F)C(F)(F)OC(F)(F)F
inactive: all assays above

NC(=O)C(F)(F)C(F)(F)F
inactive: all assays above

CC(Cl)CN(C)C (stereo not drawn)
inactive: [1] | [2] | [3]

O=C(O)C(F)(F)OC(F)(F)C(F)(F)OC(F)(F)C(=O)O
inactive: all assays above

O=C(O)C(F)(OC(F)(F)C(F)(F)C(F)(F)F)C(F)(F)F (stereo not drawn)
inactive: all assays above

O=C(O)C(F)(F)C(F)(F)C(=O)O
inactive: all assays above

c1ccc2c(c1)sc1ccccc12
inactive: [1] | [2] | [3]

FC(F)(F)C(F)(C(F)(F)F)C(F)(F)C(F)(F)CC1CO1 (stereo not drawn)
inactive: all assays above

CCOP(=S)(OCC)SCn1nnc2ccccc2c1=O
inactive: [1] | [2] | [3]

O=C(O)C=CC(F)(C(F)(F)F)C(F)(F)F
inactive: all assays above

O=c1ssc(Cl)c1Cl
inactive: [1]
active: [2] 9.67 µM | [3] 5.58 µM

CCOP(=S)(OCC)SCS(=O)(=O)CC
inactive: [1] | [2] | [3]

CCOP(=S)(S)OCC
inactive: [1] | [2] | [3]

Nc1ccc([N+](=O)[O-])cc1Cl
inactive: [1] | [2] | [3]
